Compound activity: PubChem BioAssay, National Center for Advancing Translational Sciences (NCATS)
Shown is part of a subset that was picked to be rich in hits.
Tb PFK block: blocks T. brucei phosphofructokinase. Potency, µM (doses to about 57.5 µM), for the others: at the top dose activity, negative = inhibition, usual class: inhibitors. T. brucei PFK, ADP-Glo luminescence. O15648. 330,000 compounds, 0.17% hits;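 note: potency is the fitted concentration of half-maximal effect; 0% = uninhibited 1x PFK enzyme wells and -100% = no-enzyme wells; nearly all actives have a fitted effect of over 60% in size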
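PFK 1.25 nM, F6P 0.5 mM, ATP 0.1 mM, 0.1 M TEA pH 8.0, 5 mM MgCl2, 0.01% Tween20, 0.1% BSA; 45 min RT. ADP-Glo readout. qHTS titration up to 57 uM; curves fitted, compounds curve-classed.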
PI4K2A block: blocks human PI4K2A kinase activity | 420,000 compounds, 0.13% hits | activity change, negative = inhibition, % at 76.9 µM | purified PI4K2A, ADP-Glo luminescence, 1 h; stronger effect = lower value | AID 1346378; in the data active = activity change below about -50%; inconclusive = mostly about -30% to -49%;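 note: -100% = wells without enzyme as full effect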
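In this quantitative HTS, ADP production by PI4K2A was quantified luminescently after 1 h at ambient temperature; 100 microM adenosine served as plate-quality control.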
PI5P4Ka inh: blocks human PI5P4K alpha kinase activity; P48426; PI5P4Kalpha enzyme, ADP-Glo luminescence, 60 min; stronger effect = lower value; max response, %; 330,000 compounds, 1.2% hits; active = max response of -50% or lower; inconclusive = between -30% and -50%; inactive = -30% or higher; note: value at the top dose of about 77 µM
Target sequence (P48426 whole entry, looked up): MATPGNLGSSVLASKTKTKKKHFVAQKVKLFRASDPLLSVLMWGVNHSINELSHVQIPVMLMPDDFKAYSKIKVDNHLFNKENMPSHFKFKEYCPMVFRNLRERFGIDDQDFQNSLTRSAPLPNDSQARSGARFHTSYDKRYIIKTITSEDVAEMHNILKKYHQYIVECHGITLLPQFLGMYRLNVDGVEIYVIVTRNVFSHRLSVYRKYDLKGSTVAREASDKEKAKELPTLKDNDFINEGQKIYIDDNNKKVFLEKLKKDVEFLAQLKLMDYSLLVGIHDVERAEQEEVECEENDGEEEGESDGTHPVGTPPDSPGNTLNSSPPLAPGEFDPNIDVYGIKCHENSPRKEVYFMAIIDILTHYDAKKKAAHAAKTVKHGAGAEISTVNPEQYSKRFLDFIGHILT
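ADP-Glo luminescence end-point read after a 60 min room-temperature kinase reaction of PI5P4Kalpha plus substrate, initiated with ATP at 5 microM final. Buffer: 0.038 M HEPES pH 7.4, EGTA, 0.1% CHAPS, 5% DMSO.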
Pin1 inhibitor: blocks the human prolyl isomerase Pin1; Pin1 FP peptide displacement, HiFluor488, 10 min; 390,000 compounds, 0.009% hits; Potency, µM (series often up to 115 µM), for inactives: at the highest dose activity, negative = inhibition, most hits filed as inhibitors; Q13526; active = well fitted inhibition curve with a large enough effect in the polarisation, with a control signal flat, not every such curve was filed as active; inconclusive = small, poorly fitted or top-dose-only effect, or effect the other way, or a change in a side signal; inactive = no such curve, though single readings can be large or run the other way; the % refers to the polarisation; note: potency is the fitted concentration of half-maximal effect
Target sequence (Q13526 whole entry, looked up): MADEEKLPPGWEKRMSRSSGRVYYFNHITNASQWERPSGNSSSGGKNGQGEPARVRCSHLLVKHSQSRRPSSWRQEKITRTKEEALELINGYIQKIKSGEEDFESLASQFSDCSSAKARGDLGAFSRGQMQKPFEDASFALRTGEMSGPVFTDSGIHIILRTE
Tb PGK inh: blocks T. brucei phosphoglycerate kinase; PGK/GAPDH coupled, Kinase-Glo luminescence, 60 min; Potency, µM (highest dose often 57.5 µM), for the others: at the top dose activity change, negative = inhibition, hits mostly inhibitors; AID 602233; 380,000 compounds, 0.043% hits; P07378; note: potency is the fitted concentration of half-maximal effect; nearly all actives have a fitted effect of over 60% in size
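Luminescent ATP detection (Kinase-Glo Plus) follows a 60-minute room-temperature incubation, with wells lacking PGK as controls. Buffer: 100 mM TEA (pH 7.6), 5 mM MgCl2, 0.01% Tween-20. Coupling enzyme GAPDH (100 nM final) supplies unstable 1,3-BPG in-well.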
The depositor's hits bear a star; ! = a repeat was not active. Unless noted, calls come from the whole dose curve; as a rule, active = well fitted curve in the direction sought with a large enough effect; inconclusive = small, poorly fitted or top-dose-only effect, or another doubt; inactive = no such curve, though single readings can be large; an effect the other way counts as inactive or inconclusive. Unless noted, % is set by controls: 0 for no effect and ±100 for the full control effect.

For O=C(OCCN1CCN(C2CN(Cc3cn(Cc4ccccc4Cl)nn3)S(=O)(=O)C2)CC1)c1cccs1 (stereo not given) the results were PI4K2A block 1.
O=C(O)CSc1ncnc2sc3c(c12)CCC3 was read as Tb PFK block 1%, PI4K2A block -7, PI5P4Ka inh -68*, Pin1 inhibitor -2% and Tb PGK inh -4%.
O=Cc1ccc(N2CCN(S(=O)(=O)c3ccc4c(c3)CC(=O)N4)CC2)cc1 was read as PI4K2A block -56*.
`N#Cc1c(N)nc2c3c(sc(=N)c2c1N)NC(=O)CC3c1c(F)cccc1Cl` (stereo not given) gave Tb PFK block -4%, PI4K2A block -2, PI5P4Ka inh -67*, Pin1 inhibitor 38% and Tb PGK inh -2%.
For O=S1(=O)c2c(cccc2N2CC[C@@H](O)C2)OCCCN1C1CC1 the results were PI4K2A block 6.
COc1ccc(N=C2NC(=O)/C(=C\c3ccco3)S2)cc1 was read as Tb PFK block -2%, PI4K2A block -11, PI5P4Ka inh -59*, Pin1 inhibitor inconclusive and Tb PGK inh -11%.
Screening CCN1/C(=C/C(C)=C/c2sc3ccccc3[n+]2CC)Sc2ccccc21 returned Tb PFK block -5%, PI4K2A block -51*!, PI5P4Ka inh -50*!, Pin1 inhibitor 149% and Tb PGK inh inconclusive.
`O=c1cc(O)c2ccc(O)cc2o1` gave Tb PFK block 3%, PI4K2A block 4, PI5P4Ka inh -50*, Pin1 inhibitor -22% and Tb PGK inh -5%.
O=C(COc1cccnc1[N+](=O)[O-])c1ccc(Cl)s1 was read as Tb PFK block -8%, PI4K2A block -8, PI5P4Ka inh -86*, Pin1 inhibitor inconclusive and Tb PGK inh inactive.
For Nc1cc(Cl)ccc1N1CCCCC1 the results were Tb PFK block 1%, PI4K2A block 4, PI5P4Ka inh 1, Pin1 inhibitor 1% and Tb PGK inh -1%.
`O=c1[nH]c(/C=C/c2ccccc2Cl)c([N+](=O)[O-])c(=O)[nH]1` gave Tb PFK block -4%, PI4K2A block -15, PI5P4Ka inh -69*, Pin1 inhibitor 0% and Tb PGK inh -10%.
`CCOCCCNC1=C(Cl)C(=O)c2ccccc2C1=O` gave Tb PFK block inconclusive, PI4K2A block -27, PI5P4Ka inh -93*, Pin1 inhibitor 6% and Tb PGK inh 2%.
`CCC(C)CNC(=O)CSc1nnc(-c2cccnc2)n1C1CCCCC1` (stereo not given) gave PI4K2A block 9.
Screening Cc1ccc(-c2cnn(-c3ccccc3)c2N)cc1 returned Tb PFK block -15%, PI4K2A block -76*, PI5P4Ka inh inconclusive, Pin1 inhibitor 2% and Tb PGK inh inconclusive.
For CCOc1ccc(OCC(=O)Nc2nccs2)cc1 the results were Tb PFK block 27µM*, PI4K2A block -86*, PI5P4Ka inh inconclusive, Pin1 inhibitor 1% and Tb PGK inh inconclusive.
Screening Cc1ccc(OCc2nnc(SCC(=O)Nc3ccccc3-c3ccccc3)n2Cc2ccco2)cc1 returned PI4K2A block -1.
For [C-]#[N+][C@H](O[C@@H]1O[C@H](CO)[C@@H](O)[C@H](O)[C@H]1O)c1ccccc1 the results were PI4K2A block -3, PI5P4Ka inh 4, Pin1 inhibitor -11% and Tb PGK inh inactive.
`C=CCC1=C/C(=C\c2c(N)n3nc(CC(=O)N4CCCC4)sc3nc2=O)C=C(OC)C1=O` gave Tb PFK block -7%, PI4K2A block 5, PI5P4Ka inh -1, Pin1 inhibitor 5% and Tb PGK inh 2%.
CC1=NN(c2ccccc2)C(=O)C1C=Nc1ccccc1O (stereo not given) was read as Tb PFK block -1%, PI4K2A block -5, PI5P4Ka inh 2, Pin1 inhibitor -1% and Tb PGK inh -6%.
Screening O=C(CSc1nc2ccccc2c(=O)[nH]1)Nc1ccc(C(=O)O)cc1 returned Tb PFK block 13%, PI4K2A block 5, PI5P4Ka inh -88*, Pin1 inhibitor -10% and Tb PGK inh -16%.
`COc1ccc(C2Nc3ccccc3C(=O)N2Cc2ccccc2)cc1COc1ccc(Cl)cc1` (stereo not given) gave Pin1 inhibitor 8%.
`O=C(Oc1ccc(N(Cc2cccs2)C2=NS(=O)(=O)c3ccccc32)cc1)c1ccco1` gave Tb PFK block 1%, PI4K2A block 0, PI5P4Ka inh 1, Pin1 inhibitor -3% and Tb PGK inh -2%.
`O=C(O)c1cccc(S(=O)(=O)N2CCN(S(=O)(=O)c3ccc4c(c3)OCCO4)CC2)c1` gave Pin1 inhibitor 1%.
CC(=O)Nc1sc2c(c1-c1ccco1)CCNC2 was read as Pin1 inhibitor -20%.
`CCN(CC)C(=O)CC[C@@H]1CC[C@]2(CCCN(C(=O)c3ccccc3)C2)O1` gave PI4K2A block -1.
`O=C(Nc1ccc(Br)cc1)c1cc([N+](=O)[O-])cc([N+](=O)[O-])c1` gave Tb PFK block 0%, PI4K2A block 2, PI5P4Ka inh -3, Pin1 inhibitor 6% and Tb PGK inh 7%.
For CCCN1CCc2c(sc(NC(=S)NC(=O)c3ccccc3)c2C#N)C1 the results were Tb PFK block inconclusive, PI4K2A block -3, PI5P4Ka inh inconclusive, Pin1 inhibitor inconclusive and Tb PGK inh -2%.
Screening N/C(=N\OC(=O)c1ccc2ccccc2c1)c1ccccn1 returned Tb PFK block -8%, PI4K2A block -58*, PI5P4Ka inh -18, Pin1 inhibitor -4% and Tb PGK inh inconclusive.
Screening O=C1ON=C(c2ccccc2)/C1=C/c1ccc(OS(=O)(=O)c2ccccc2)cc1 returned Tb PFK block 6%, PI4K2A block 1, PI5P4Ka inh -69*, Pin1 inhibitor inconclusive and Tb PGK inh -5%.
`CC(=O)Nc1sc2c(c1-c1cc3ccccc3[nH]1)CCNC2` gave Pin1 inhibitor -38%.
Screening COC1=C/C(=C/c2c(N)n3nc(CC(=O)N4CCCCC4)sc3nc2=O)C=CC1=O returned Tb PFK block -4%, PI4K2A block -5, PI5P4Ka inh -64*, Pin1 inhibitor 59% and Tb PGK inh -7%.
